Values without a mark were called inactive. Records with an inconclusive call do not appear. Where a call stands in place of a potency, no number is given. The source made the active and inactive calls. Calls follow the shape of the dose curve; as a rule, active = well fitted curve in the direction sought with a large enough effect; inconclusive = small, poorly fitted or top-dose-only effect, or another doubt; inactive = no such curve, though single readings can be large; an effect the other way counts as inactive or inconclusive.
Assays:
[1] = Viability counterscreen for antagonist of constitutive androstane receptor (CAR) against the NCATS DSHEA and TCM libraries (AID 1794837);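 also: compound exposure lasted 24 h before viability reading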
How it was run: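 Cell viability, CellTiter-Fluor, Ex/Em 405/540 nm, 1 h at 37C. HepG2-CYP2B6-hCAR, 2,500 cells/well; cpds + CITCO 48 uM final (antagonist mode), 24 h, 37C/5% CO2.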

[2] = Viability counterscreen for agonist of constitutive androstane receptor (CAR) against the NCATS DSHEA and TCM libraries (AID 1794838)
How it was run: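 Viability by CellTiter-Fluor fluorescence, 405/540 nm, after 1 h at 37C. HepG2-CYP2B6-hCAR cells were exposed 24 h to test substances in presence of 0.75 uM PK11195 (final).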

[3] = target: Nuclear receptor subfamily 1 group I member 3 (Homo sapiens) (UniProt Q14994); assay: Primary qHTS for agonist of constitutive androstane receptor (CAR) against the NCATS DSHEA and TCM libraries (AID 1794839);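 also: HepG2 cells expressing human CAR with a CYP2B6 reporter plus PK11195 antagonist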
Chain of Nuclear receptor subfamily 1 group I member 3 (Homo sapiens) (Q14994 whole entry, looked up): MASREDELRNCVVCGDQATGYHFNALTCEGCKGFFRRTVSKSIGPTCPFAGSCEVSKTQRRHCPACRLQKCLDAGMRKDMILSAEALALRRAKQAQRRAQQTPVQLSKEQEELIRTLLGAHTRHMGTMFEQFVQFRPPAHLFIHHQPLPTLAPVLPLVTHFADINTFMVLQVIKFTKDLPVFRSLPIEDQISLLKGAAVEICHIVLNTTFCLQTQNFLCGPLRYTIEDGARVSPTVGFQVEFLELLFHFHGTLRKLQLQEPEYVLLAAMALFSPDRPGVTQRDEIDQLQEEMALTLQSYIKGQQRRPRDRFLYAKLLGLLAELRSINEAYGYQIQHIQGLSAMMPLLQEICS
How it was run: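 Luminescence from ONE-Glo luciferase was the agonist read-out in HepG2-CYP2B6-hCAR cells exposed 24 h to test substances. Wells also held the CAR antagonist PK11195 at 0.75 µM final. Viability was by CellTiter-Fluor fluorescence.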

[4] = HepG2 viability counterscreen (readout 2: ATP content) against the NCATS DSHEA and TCM libraries (AID 1794840)
How it was run: (§1)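 1,000 HepG2 cells/well, 4 h attach; compounds ~24 h, 37C/5% CO2. Readout 1: GF-AFC 25 uM final, 30 min, fluorescence 380/510 nm. Readout 2: CellTiter-Glo, 30 min RT, luminescence.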

[5] = HepG2 viability counterscreen (readout 1: protease activity) against the NCATS DSHEA and TCM libraries (AID 1794841);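 also: cells exposed to compounds for about 24 h before the protease read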
How it was run: as §1

[6] = target: Cytochrome P450 3A4 (Homo sapiens) (UniProt P08684); assay: qHTS for inhibitors of CYP3A4 against the NCATS DSHEA and TCM libraries (AID 1919971); also: potency is read from the fitted curve at half-maximal effect
Chain of Cytochrome P450 3A4 (Homo sapiens) (P08684 whole entry, looked up, canonical isoform): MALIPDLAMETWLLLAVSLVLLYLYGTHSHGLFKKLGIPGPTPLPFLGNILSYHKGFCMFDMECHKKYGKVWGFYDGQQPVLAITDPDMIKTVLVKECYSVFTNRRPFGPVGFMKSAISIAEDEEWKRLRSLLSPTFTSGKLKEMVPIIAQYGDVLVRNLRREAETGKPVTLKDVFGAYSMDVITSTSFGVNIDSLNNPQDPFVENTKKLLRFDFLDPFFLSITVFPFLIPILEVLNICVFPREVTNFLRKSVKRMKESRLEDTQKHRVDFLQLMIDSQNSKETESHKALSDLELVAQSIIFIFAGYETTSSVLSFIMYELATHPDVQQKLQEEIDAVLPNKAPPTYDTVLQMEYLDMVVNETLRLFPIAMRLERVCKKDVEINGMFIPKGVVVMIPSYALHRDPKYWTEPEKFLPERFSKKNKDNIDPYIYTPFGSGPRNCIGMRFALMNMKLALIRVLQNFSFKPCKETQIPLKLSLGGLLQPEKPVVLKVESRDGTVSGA
How it was run: (§2)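 Each CYP isoform and its pro-luciferin substrate, at isoform-specific final concentrations, were preincubated 15 min at RT with substances. NADPH regeneration solution (1x) started a 30-45 min reaction, and P450-Glo luminescence was read.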

[7] = target: Cytochrome P450 2D6 (Homo sapiens) (UniProt P10635); assay: qHTS for inhibitors of CYP2D6 against the NCATS DSHEA and TCM libraries (AID 1919972); also: potency is read from the fitted curve at half-maximal effect
Chain of Cytochrome P450 2D6 (Homo sapiens) (P10635 whole entry, looked up): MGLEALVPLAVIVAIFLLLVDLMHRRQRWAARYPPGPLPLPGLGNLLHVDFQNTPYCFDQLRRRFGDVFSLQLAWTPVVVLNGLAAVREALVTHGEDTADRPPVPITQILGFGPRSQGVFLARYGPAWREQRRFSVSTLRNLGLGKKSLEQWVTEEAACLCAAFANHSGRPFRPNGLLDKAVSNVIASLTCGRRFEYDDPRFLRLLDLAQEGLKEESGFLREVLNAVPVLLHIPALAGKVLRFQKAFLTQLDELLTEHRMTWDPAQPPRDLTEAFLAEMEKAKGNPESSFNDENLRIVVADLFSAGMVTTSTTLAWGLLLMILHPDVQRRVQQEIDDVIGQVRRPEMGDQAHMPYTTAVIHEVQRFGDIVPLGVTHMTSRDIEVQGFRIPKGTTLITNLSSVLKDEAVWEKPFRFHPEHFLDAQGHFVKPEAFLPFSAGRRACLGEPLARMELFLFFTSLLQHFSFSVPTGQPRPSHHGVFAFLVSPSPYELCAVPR
How it was run: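 CYP2D6 enzyme with pro-luciferin substrate in manufacturer buffer (typically 100 mM KPO4), preincubated 15 min RT with substances (most at 19.5 nM upward); NADPH regeneration system (1x) started 30–45 min RT reaction; P450-Glo luminescence read after 30 min; quinidine as intraplate control.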

[8] = target: Cytochrome P450 2C19 (Homo sapiens) (UniProt P33261); assay: qHTS for inhibitors of CYP2C19 against the NCATS DSHEA and TCM libraries (AID 1919974);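 also: luminescence from luciferin released by CYP2C19 oxidation of a pro-luciferin substrate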; also: potency is read from the fitted curve at half-maximal effect
Chain of Cytochrome P450 2C19 (Homo sapiens) (P33261 whole entry, looked up): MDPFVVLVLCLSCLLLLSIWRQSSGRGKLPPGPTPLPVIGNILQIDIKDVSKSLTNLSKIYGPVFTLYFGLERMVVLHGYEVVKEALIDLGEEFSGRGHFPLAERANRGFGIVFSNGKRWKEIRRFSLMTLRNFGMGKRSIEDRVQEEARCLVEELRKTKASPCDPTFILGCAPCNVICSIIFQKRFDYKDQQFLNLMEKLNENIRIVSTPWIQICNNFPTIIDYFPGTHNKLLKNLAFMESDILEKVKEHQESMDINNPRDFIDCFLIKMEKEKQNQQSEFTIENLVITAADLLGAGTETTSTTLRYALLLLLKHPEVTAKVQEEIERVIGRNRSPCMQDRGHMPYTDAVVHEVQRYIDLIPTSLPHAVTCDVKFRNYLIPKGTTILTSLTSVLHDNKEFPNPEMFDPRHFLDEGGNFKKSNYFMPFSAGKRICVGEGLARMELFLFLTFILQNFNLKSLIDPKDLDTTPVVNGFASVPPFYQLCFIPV
How it was run: as §2

[9] = KB-3-1 P-gp reporter qHTS against the NCATS DSHEA and TCM libraries (AID 1919975)
How it was run: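 CellTiter-Glo luminescence viability readout; KB-3-1 parental cells, 500/well, attached ~4 h, then compound for ~72 h, 37C, 5% CO2. Bortezomib intraplate control.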

[10] = Dual reporter qHTS for agonist of Pregnane X Receptor (hPXR) against the NCATS DSHEA and TCM libraries: Fluorescence readout (AID 1920058)
How it was run: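 Viability readout (CellTiter-Fluor, 405/540 nm, 1 h) from agonist-mode PXR dual reporter in hPXR-Luc HepG2 cells. Substances ~24 h, 37 °C, 5% CO2; rifampicin reference, tetraoctyl ammonium bromide cytotoxic control.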

[11] = target: Nuclear receptor subfamily 1 group I member 2 (Homo sapiens) (UniProt O75469); assay: Dual reporter qHTS for agonist of Pregnane X Receptor (hPXR) against the NCATS DSHEA and TCM libraries: Luminescence readout (AID 1920059)
Chain of Nuclear receptor subfamily 1 group I member 2 (Homo sapiens) (O75469 whole entry, looked up): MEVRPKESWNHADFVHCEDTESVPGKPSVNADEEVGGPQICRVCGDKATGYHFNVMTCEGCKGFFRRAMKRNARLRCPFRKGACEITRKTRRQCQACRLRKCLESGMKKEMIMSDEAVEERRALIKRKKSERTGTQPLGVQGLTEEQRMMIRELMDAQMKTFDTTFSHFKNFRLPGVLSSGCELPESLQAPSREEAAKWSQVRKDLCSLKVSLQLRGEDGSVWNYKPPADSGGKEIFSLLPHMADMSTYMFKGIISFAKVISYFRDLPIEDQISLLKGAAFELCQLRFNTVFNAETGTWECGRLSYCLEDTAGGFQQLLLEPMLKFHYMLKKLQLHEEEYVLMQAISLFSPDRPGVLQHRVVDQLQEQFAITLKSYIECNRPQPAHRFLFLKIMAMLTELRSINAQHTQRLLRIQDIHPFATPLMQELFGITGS
How it was run: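 hPXR-LucHepG2 cells in phenol red-free DMEM with 5% charcoal-stripped FBS, 2000 cells/well, attached 5 h, then exposed 24 h at 37C to compounds; rifampicin as positive agonist control (2.8 nM–92 uM). Luciferase luminescence read.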

[12] = target: Nuclear receptor subfamily 1 group I member 2 (Homo sapiens) (UniProt O75469); assay: Dual reporter qHTS for antagonist of Pregnane X Receptor (hPXR) against the NCATS DSHEA and TCM libraries: Luminescence Readout (AID 1920060);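 also: HepG2 cells carrying hPXR luciferase reporter stimulated with rifampicin at 2 µM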
How it was run: (§3)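 Antagonist mode: rifampicin 2 uM final co-added with compounds to hPXR-LucHepG2 cells for 24 h at 37C. Viability by CellTiter-Fluor, Ex/Em 405/540 nm, 1 h; reporter by ONE-Glo luminescence.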

[13] = Dual reporter qHTS for antagonist of Pregnane X Receptor (hPXR) against the NCATS DSHEA and TCM libraries: Fluorescence Readout (AID 1920061)
How it was run: as §3

[14] = qHTS Counterscreen for compound interference against the NCATS DSHEA and TCM libraries (AID 1919978); conditions: firefly luciferase detection reagent interference, luminescence;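 also: compounds preincubated with 1 µM D-luciferin or buffer before detection reagent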
How it was run: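 Luminescence counterscreen for detection-kit interference: compounds at 19.5 nM–39.8 uM final, 15 min RT with 1 uM D-luciferin or buffer only; detection reagent added, 30 min RT, then read.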

With `O[C@@H]1[C@@H](O)[C@H](OC/C=C/c2ccccc2)O[C@H](CO[C@@H]2OC[C@H](O)[C@H](O)[C@H]2O)[C@H]1O` the outcome [1] was “inactive”, the outcome [2] was “inactive” and the Potency [3] was “inactive”. For the same compound, the outcome [4] was “inactive”, the outcome [5] was “inactive” and the Potency [6] was “inactive”. The Potency [7] was “inactive”, the Potency [8] was “inactive” and the outcome [9] was “inactive”. The outcome [10] was “inactive”, the Potency [11] was “inactive” and the outcome [12] was “inactive”. For the same compound, the outcome [13] was “inactive”.
With `CC1(C)CC[C@]2(C(=O)O)CC[C@]3(C)C(=CCC4[C@@]5(C)CC[C@H](O)[C@@](C)(CO)C5CC[C@]43C)[C@H]2C1` (stereo not given in full) the outcome [1] was “inactive”, the outcome [2] was “inactive” and the Potency [3] was “inactive”. The outcome [4] was “inactive”, the outcome [5] was “inactive” and the Potency [7] was “inactive”. For the same compound, the outcome [9] was “inactive”, the Potency [11] was “inactive” and the outcome [12] was “inactive”. For the same compound, the outcome [13] was “inactive”.
With `CC1=CCC(=C(C)C)CC1` the outcome [1] was “inactive”, the outcome [2] was “inactive” and the Potency [3] was “inactive”. For the same compound, the outcome [5] was “inactive”, the Potency [6] was 39.8 µM (active) and the Potency [7] was “inactive”. For the same compound, the outcome [9] was “inactive”, the max response [14] was 2.83% and the Potency [11] was “inactive”. For the same compound, the outcome [12] was “inactive” and the outcome [13] was “inactive”.
In the case of `CC1(C)CC[C@]2(C(=O)O)CC[C@]3(C)C(=CCC4[C@@]5(C)CC[C@@H](O)C(C)(C)C5CC[C@]43C)C2C1` (stereo not given in full), the outcome [1] is reported as “inactive”, the outcome [2] is reported as “inactive” and the Potency [3] is reported as “inactive”. For the same compound, the outcome [4] was “inactive”, the outcome [5] was “inactive” and the Potency [7] was “inactive”. For the same compound, the Potency [8] was “inactive”, the outcome [9] was “inactive” and the max response [14] was -3.58%. For the same compound, the outcome [10] was “inactive”, the Potency [11] was “inactive” and the outcome [12] was “inactive”. For the same compound, the outcome [13] was “inactive”.
For `O=C(O)CC(O)(C(=O)O)C(O)C(=O)O` (stereo not given), the outcome [1] was “inactive”, the outcome [2] was “inactive” and the Potency [3] was “inactive”. The outcome [5] was “inactive”, the Potency [6] was “inactive” and the Potency [7] was “inactive”. For the same compound, the Potency [8] was “inactive”, the outcome [9] was “inactive” and the outcome [10] was “inactive”. For the same compound, the Potency [11] was “inactive”, the outcome [12] was “inactive” and the outcome [13] was “inactive”.
With `C=C1C[C@@]23CC[C@H]4[C@@](C)(CCC[C@@]4(C)C(=O)O[C@@H]4O[C@H](CO)[C@@H](O)[C@H](O)[C@H]4O)[C@@H]2CC[C@]1(O[C@@H]1O[C@H](CO)[C@@H](O)[C@H](O[C@@H]2O[C@H](CO)[C@@H](O)[C@H](O)[C@H]2O)[C@H]1O[C@@H]1O[C@@H](C)[C@H](O)[C@@H](O)[C@H]1O)C3` the outcome [1] was “inactive”, the outcome [2] was “inactive” and the Potency [3] was “inactive”. For the same compound, the outcome [4] was “inactive”, the outcome [5] was “inactive” and the Potency [6] was “inactive”. For the same compound, the Potency [7] was “inactive”, the Potency [8] was “inactive” and the outcome [9] was “inactive”. The max response [14] was 2.19%, the Potency [11] was “inactive” and the outcome [12] was “inactive”. The outcome [13] was “inactive”.
In the case of `CC1=CCC(O)(C(C)C)CC1` (stereo not given), the outcome [1] is reported as “inactive”, the outcome [2] is reported as “inactive” and the Potency [3] is reported as “inactive”. For the same compound, the outcome [4] was “inactive”, the outcome [5] was “inactive” and the Potency [6] was “inactive”. For the same compound, the Potency [7] was “inactive”, the Potency [8] was “inactive” and the outcome [9] was “inactive”. The max response [14] was 1.58%, the outcome [10] was “inactive” and the Potency [11] was “inactive”. For the same compound, the outcome [12] was “inactive” and the outcome [13] was “inactive”.
In the case of `CCCCCCCCCC=O`, the outcome [1] is reported as “inactive”, the outcome [2] is reported as “inactive” and the Potency [3] is reported as “inactive”. For the same compound, the outcome [4] was “inactive”, the outcome [5] was “inactive” and the Potency [6] was “inactive”. For the same compound, the Potency [7] was “inactive”, the Potency [8] was “inactive” and the outcome [9] was “inactive”. For the same compound, the Potency [11] was “inactive”, the outcome [12] was “inactive” and the outcome [13] was “inactive”.
With `O=C(OC[C@H]1O[C@@H](OC(=O)c2cc(O)c(O)c(O)c2)[C@H](OC(=O)c2cc(O)c(O)c(O)c2)[C@@H](OC(=O)c2cc(O)c(O)c(O)c2)[C@@H]1O)c1cc(O)c(O)c(O)c1` the outcome [1] was “inactive”, the outcome [2] was “inactive” and the Potency [3] was “inactive”. The outcome [4] was “inactive”, the outcome [5] was “inactive” and the Potency [6] was 12.6 µM (active). The Potency [8] was 3.98 µM (active), the outcome [9] was “inactive” and the max response [14] was -2.07%. The Potency [11] was “inactive” and the outcome [13] was “inactive”.
In the case of `CCCCCC/C=C\CCCCCCCC(=O)O`, the outcome [1] is reported as “inactive”, the outcome [2] is reported as “inactive” and the Potency [3] is reported as “inactive”. The outcome [5] was “inactive”, the Potency [6] was “inactive” and the Potency [7] was “inactive”. The Potency [8] was “inactive”, the outcome [9] was “inactive” and the Potency [11] was “inactive”. The outcome [12] was “inactive” and the outcome [13] was “inactive”.
For `CC(C)(O)[C@@H]1CC[C@](C)([C@@H]2[C@H](O)C[C@]3(C)C4C[C@@H](O[C@H]5O[C@@H](CO)[C@H](O)[C@@H](O)[C@@H]5O)C5C(C)(C)[C@H](O[C@H]6OC[C@H](O)[C@@H](O)[C@@H]6O)CC[C@]56CC46CC[C@@]23C)O1` (stereo not given in full), the outcome [1] was “inactive”, the outcome [2] was “inactive” and the Potency [3] was “inactive”. For the same compound, the outcome [4] was “inactive”, the outcome [5] was “inactive” and the Potency [6] was “inactive”. For the same compound, the Potency [7] was “inactive”, the Potency [8] was “inactive” and the outcome [9] was “inactive”. For the same compound, the outcome [10] was “inactive”, the Potency [11] was “inactive” and the outcome [12] was “inactive”. The outcome [13] was “inactive”.
In the case of `CCCCCCCCCCCCCCCCCCCCCC(=O)O`, the outcome [1] is reported as “inactive”, the outcome [2] is reported as “inactive” and the Potency [3] is reported as “inactive”. For the same compound, the outcome [4] was “inactive”, the outcome [5] was “inactive” and the Potency [6] was “inactive”. The Potency [7] was “inactive”, the Potency [8] was “inactive” and the outcome [9] was “inactive”. For the same compound, the Potency [11] was “inactive”, the outcome [12] was “inactive” and the outcome [13] was “inactive”.
With `CCCCCCC/C=C/C(=O)CCc1ccc(O)c(OC)c1` the outcome [1] was “inactive”, the outcome [2] was “inactive” and the Potency [3] was “inactive”. The outcome [5] was “inactive”, the Potency [6] was 14.1 µM (active) and the Potency [7] was 10 µM (active). The Potency [8] was 6.31 µM (active), the outcome [9] was “inactive” and the max response [14] was 6.04%. The outcome [12] was “inactive” and the outcome [13] was “inactive”.
With `OCCc1ccc(O)cc1` the outcome [1] was “inactive”, the outcome [2] was “inactive” and the Potency [3] was “inactive”. For the same compound, the outcome [4] was “inactive”, the outcome [5] was “inactive” and the Potency [6] was “inactive”. The Potency [7] was “inactive”, the Potency [8] was “inactive” and the outcome [9] was “inactive”. For the same compound, the max response [14] was -3.57%, the outcome [10] was “inactive” and the Potency [11] was “inactive”. The outcome [12] was “inactive” and the outcome [13] was “inactive”.

— PubChem BioAssay (NCATS)
